PLC-beta3 inh: PLC-beta3 (human) inhibition, primary screen; Q01970; Purified PLC-beta3, fluorogenic substrate, fluorescence; AID 720704; inhibition, % at 12.2 µM; hit rate 0.18% among 370,000; in the data active = inhibition above about 11%;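 note: 0% = median of compound wells on plate and 100% = full blocker control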
PLC-gamma1 inh: inhibitors of human phospholipase C gamma1; P19174; purified PLC-gamma1, fluorogenic substrate, fluorescence; inhibition, % at 12.2 µM; hit rate 0.84% among 370,000; AID 720700
DAGLB inhibitor: blocks human DAGLB lipase activity. Q8NCG7. HEK293T DAGLB membrane lysate, EnzChek fluorogenic substrate. inhibition, % at 5.17 µM. hit rate 0.059% among 340,000; in the data active = inhibition above about 34%;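 note: 0% = enzyme with vehicle and 100% = wells lacking enzyme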
Target sequence (Q8NCG7 whole entry, looked up): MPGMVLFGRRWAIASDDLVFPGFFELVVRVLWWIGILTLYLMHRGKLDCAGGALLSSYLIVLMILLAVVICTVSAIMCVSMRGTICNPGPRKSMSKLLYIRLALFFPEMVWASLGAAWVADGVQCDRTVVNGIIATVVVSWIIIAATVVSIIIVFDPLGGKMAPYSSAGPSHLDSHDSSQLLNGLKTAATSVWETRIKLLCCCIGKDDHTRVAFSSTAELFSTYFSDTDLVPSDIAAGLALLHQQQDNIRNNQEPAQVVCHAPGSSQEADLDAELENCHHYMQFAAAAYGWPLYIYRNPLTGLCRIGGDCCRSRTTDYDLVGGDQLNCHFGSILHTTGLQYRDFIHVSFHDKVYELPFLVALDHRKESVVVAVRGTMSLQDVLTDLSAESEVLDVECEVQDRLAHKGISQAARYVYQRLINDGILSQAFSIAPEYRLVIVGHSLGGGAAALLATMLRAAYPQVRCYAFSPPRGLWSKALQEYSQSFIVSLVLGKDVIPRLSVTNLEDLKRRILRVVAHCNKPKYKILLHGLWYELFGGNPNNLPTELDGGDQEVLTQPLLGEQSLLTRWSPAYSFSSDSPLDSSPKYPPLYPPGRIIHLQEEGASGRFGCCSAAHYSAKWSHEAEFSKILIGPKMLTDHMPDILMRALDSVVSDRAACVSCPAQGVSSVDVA
sPLA2-III inh: Inhibits HGIII-sPLA2 liposome hydrolysis, primary screen | Q9NZ20 | QFRET BODIPY PC-A2 liposome hydrolysis, fluorescence | inhibition, % at 12.2 µM | hit rate 0.56% among 370,000 | AID 743126;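 active = inhibition above mean plus 3 SD of compounds lying within the high and low control bounds, cut at about 19% in these data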;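 note: 0% = median of test compound wells and 100% = no enzyme DMSO wells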
PLCgamma1 ctr: inhibits human PLC-gamma1 in PLC-beta3 counter-screen | shares compounds with PLC-gamma1 inh | purified PLC-gamma1, fluorogenic substrate, fluorescence | inhibition, % at 12.3 µM | hit rate 3.1% among 3,300 | AID 743258
PLCbeta3 conf: confirmation of human PLC-beta3 inhibitors; purified PLC-beta3, fluorogenic substrate fluorescence; inhibition, % at 12.3 µM; hit rate 1% among 3,300; shares compounds with PLC-gamma1 inh; in the data active = inhibition above about 11%
Numbers without * were called inactive; · = no result given. Hits are enriched below; roughly 1.5% of the tested compounds scored in any of these assays. Cut-off read from the data, not from the text of the source, unless noted: active = inhibition above about 9.5%; inactive = the rest.

SMILES | PLC-beta3 inh | PLC-gamma1 inh | DAGLB inhibitor | sPLA2-III inh | PLCgamma1 ctr | PLCbeta3 conf
CCC(=O)N(C)C[C@@H]1[C@H](c2ccc(C3=CCCCC3)cc2)[C@H](CO)N1C(=O)CC | 0 | 0 | · | -1 | · | ·
Cn1c(=O)[nH]c(=O)c2c1nc(N1CCOCC1)n2CCN1CCOCC1 | 1 | 2 | -1 | 2 | · | ·
CN1CCN(CCC(=O)N/N=C/c2ccccn2)CC1 | 3 | 10* | -1 | 4 | 4 | -5
O=C(O)C[C@H]1c2cc(F)ccc2S(=O)(=O)N1C1CCCC1 | 1 | 10* | 2 | 11 | 6 | 5
CN(C)c1ccc(CNC(=O)C2(C)Cc3c(-c4cccc(C(N)=O)c4)ccnc3O2)cc1 (stereo not drawn) | 0 | 10.0* | · | 19 | -5 | -3
O=C(NCCO)C1(C(=O)C2CC2)CC(c2ccccn2)=NO1 (stereo not drawn) | -1 | 0 | · | 6 | · | ·
C#CCNC(=O)C[C@H]1C(=O)N(CCCOC)C2=CCCCC[C@]21C(=O)OC | 8 | 9 | · | 11 | · | ·
COc1ccccc1NC(=O)COc1ccc(/C=N/NC(=O)CSCc2ccc(Cl)cc2)cc1 | 10 | 9.5* | -3 | 6 | 3 | 5
CC1CC(C)CN(CCCNS(=O)(=O)c2cc3c(cc2Br)CCN3C(=O)C2CC2)C1 (stereo not drawn) | 7 | 2 | · | -3 | · | ·
O=C(COc1ccccc1)NS(=O)(=O)c1ccccc1 | -1 | 10.0* | 2 | 11 | -7 | -1
COc1ccc(C(=O)N[C@H](C(=O)NCC2CCCCC2)C(C)C)cc1 | 2 | 12* | -12 | 1 | -12 | -10
O=C(OCc1ccccc1)[C@H](Cc1ccccc1)NC(=O)[C@@H]1CC=C[C@@H]2CCN(C3CCCCC3)C(=O)[C@@H]21 | 1 | 0 | · | -9 | · | ·
CC1(C)C=C2C(N(Cc3ccc4c(c3)OCO4)C(=N)N2C(=O)OCc2ccccc2)n2c(=O)n(-c3ccccc3)c(=O)n21 (stereo not drawn) | -15 | -12 | · | 11 | · | ·
CCOc1ccc(S(=O)(=O)N2CCC(C(=O)N3CCCC3)CC2)cc1C | 3 | 11* | 0 | -2 | 3 | 2
N/C(=N\OC(=O)c1ccc2c(c1)OCO2)c1ccc(Cl)cc1 | 6 | 4 | -2 | 0 | · | ·
O=C(Cc1ccccc1F)Nc1nnc(-c2cccnc2)s1 | -2 | -2 | · | 1 | · | ·
O=C(NCc1ccc(Cl)cc1)C1C2C=CC3(CN(Cc4ccccc4)C(=O)C13)O2 (stereo not drawn) | 2 | 2 | · | 1 | · | ·
O=C(N[C@H](C(=O)N1CCC[C@H]1C(=O)NCCc1ccccc1Cl)C1CCCCC1)c1cccs1 | 8 | 9.9* | · | -13 | 2 | -4
c1ccc2oc(SCc3cn4ccsc4n3)nc2c1 | 9 | 9.5* | -1 | 6 | -1 | -1
CCCNC(=O)c1cc(C2CCCN(S(=O)(=O)c3cccc4cccnc34)C2)on1 (stereo not drawn) | 3 | 2 | · | -4 | · | ·
CCOc1ccc(CCNC(=O)COC(=O)c2oc3ccccc3c2COC)cc1OCC | -5 | 14* | -2 | 2 | 5 | 2
COc1ccc(CNC2CCC23CCC(C)CC3)cc1OC (stereo not drawn) | 1 | -1 | · | -6 | · | ·
O=C(/C=C/c1ccco1)NC(=S)Nc1ccc(C(=O)O)cc1 | -11 | 26* | 3 | -5 | 17* | -7
CC(C)CC(NC(=O)c1ccccc1)C(=O)OCC(=O)Nc1ccc(Br)cn1 (stereo not drawn) | 9 | 11* | 1 | 0 | -1 | 2
CO/N=C/C(C#N)=C/c1ccc(OC)cc1 | 7 | 15* | -1 | 4 | -2 | 1
SMILES | PLC-beta3 inh | PLC-gamma1 inh | DAGLB inhibitor | sPLA2-III inh | PLCgamma1 ctr | PLCbeta3 conf
C=CC[C@@H](CC(=O)NCCO)C(=O)N[C@@H](COC(=O)[C@@H](CC=C)CC(=O)OC(C)(C)C)Cc1ccccc1 | 7 | 10.0* | 0 | -8 | -7 | -4
CC(C)c1ccc(NC(=O)O[C@@H]2CC[C@@]34CCCN3C(=O)CCC[C@H]4C2)cc1 | 1 | -2 | · | -6 | · | ·
N#Cc1cc(-c2ccccc2)nnc1Oc1ccccc1 | -2 | 13* | -6 | 5 | -7 | -4
COc1cc(/C=N/Nc2nc(Nc3ccccc3)nc(N3CCCCC3)n2)ccc1OCC(=O)O | 9 | 12* | 1 | -2 | -3 | -3
CCOC(=O)c1cccc(NC(=O)CN(C)S(=O)(=O)c2ccc(F)cc2)c1 | -1 | -3 | · | -10 | · | ·
CC(NS(=O)(=O)c1ccccc1)C1COc2ccccc2O1 (stereo not drawn) | -3 | -1 | -6 | -10 | · | ·
COc1ccc(C(=O)NC(=S)Nc2ccc(Cl)c(C(=O)O)c2)cc1 | 2 | 0 | 3 | 3 | · | ·
CCCCNC(=O)C[C@H]1C[C@@]2(C(=O)OC)C(=C[C@H](C3CCCC3)O[C@@H]2C)N(CCC2=CCCCC2)C1=O | -3 | -1 | · | -5 | · | ·
O=C(O)c1ccc(-c2nnn(Cc3ccccc3F)n2)cc1 | 0 | 11* | -1 | 12 | -5 | -3
CC(C)N1CCN(c2ccc(OCC3COC(Cn4cncn4)(c4ccc(Cl)cc4Cl)O3)cc2)CC1 (stereo not drawn) | 9 | 9.8* | 2 | -1 | 2 | 0
Cc1ccccc1-c1cc2c(nn1)-c1ccccc1C2=O | 12* | 9 | -4 | 2 | 2 | 1
Cc1ccc(S(=O)(=O)Nc2cc(C(=O)O)ccc2N2CCC(C)CC2)cc1C | 4 | -2 | · | 0 | · | ·
COc1cc(C(=O)Nc2ccc3c(c2)C(=O)N(CCC(=O)O)C3=O)cc(OC)c1OC | 5 | 11* | 2 | 7 | 9.5* | 3
COc1ccccc1C(CC(=O)O)c1ccc2c(c1)OCO2 (stereo not drawn) | -11 | 0 | 1 | -5 | · | ·
Cc1ccc(-c2nn(CC(N)=O)c(=O)c3ccccc23)cc1S(=O)(=O)N(C)C | -1 | -1 | 1 | -1 | · | ·
C=CC[C@@H](CC(=O)N[C@H](CO)Cc1ccccc1)C(=O)N[C@@H](COC(=O)[C@H](CC=C)CC(=O)OC(C)(C)C)Cc1ccccc1 | 4 | 9.5* | -1 | -42 | -7 | 1
Cc1ccc(Sc2nc3c(c(=O)[nH]c(=O)n3C)n2CCc2ccccc2)cc1 | 13* | 5 | -1 | -1 | -2 | -2
COc1ccc(-c2nnn3c2Cn2c4ccccc4c(=O)n2[C@@H](C(C)C)C3)cc1 | -16 | -6 | · | 6 | · | ·
Cc1cccc2c1CCC1CN(Cc3ccccc3)S(=O)(=O)N21 (stereo not drawn) | 3 | 5 | · | -4 | · | ·
COC(=O)[C@]12C[C@H](CC(=O)NCCC(C)C)C(=O)N(Cc3ccco3)C1=C[C@H](COCc1ccccc1)O[C@@H]2C | -5 | -2 | · | 1 | · | ·
COc1ccc(CCNC(=O)CCNS(=O)(=O)c2cccc3nsnc23)cc1OC | 2 | 11* | 1 | 5 | -4 | -4
CCN(CC)CC(O)Cn1c2ccccc2c2ccccc21 (stereo not drawn) | 7 | 12* | -3 | 7 | -9 | -4
Cc1cc(S(=O)(=O)Nc2ccc(C(=O)N3CCN(C(=O)c4ccco4)CC3)cc2)ccc1F | 4 | 11* | 2 | -8 | 5 | 4
O=C(O)C1CCCCN1C(=O)c1ccc(S(=O)(=O)N2CCCCCC2)cc1 (stereo not drawn) | -3 | 1 | 2 | 1 | · | ·
COCCSc1ccccc1C(=O)Nc1nncs1 | 4 | 10* | 0 | -1 | -1 | 1

Compound activity from PubChem.
